This experiment can be described thus: chemical genetic growth profiling, strain panel (AID 1159580).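 Further: tested at 20 µM; growth read once vehicle control cultures reached saturation at 30 °C; 1 = growth at the plate median or of vehicle wells; lower values mean less growth of the strain.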 Conditions: growth OD.
The mark [1] stands for this setting: S. cerevisiae deletion strains, locus YAL013W, strain DEP1, hits give low values.
Where [2] appears, read: S. cerevisiae deletion strains, locus YDR150W, strain NUM1, hits give low values.
Setting [3] is: S. cerevisiae deletion strains, locus YGR078C, strain PAC10, hits give low values.
Setting [4] is: S. cerevisiae deletion strains, locus YMR307W, strain GAS1, hits give low values.
The mark [5] stands for this setting: S. cerevisiae deletion strains, locus YPL055C, strain LGE1, hits give low values.
[6] abbreviates: S. cerevisiae deletion strains, locus YBR229C, strain ROT2, hits give low values.
Where [7] appears, read: S. cerevisiae deletion strains, locus YDL101C, strain DUN1, hits give low values.
The mark [8] stands for this setting: S. cerevisiae deletion strains, locus YDL134C, strain PPH21, hits give low values.
Setting [9] is: S. cerevisiae deletion strains, locus YEL061C, strain CIN8, hits give low values.
The mark [10] stands for this setting: S. cerevisiae deletion strains, locus YHR030C, strain SLT2, hits give low values.
Where [11] appears, read: S. cerevisiae deletion strains, locus YHR087W, strain rtc3, hits give low values.
The mark [12] stands for this setting: S. cerevisiae deletion strains, locus YJL187C, strain SWE1, hits give low values.
[13] abbreviates: S. cerevisiae deletion strains, locus YJR043C, strain POL32, hits give low values.
Where [14] appears, read: S. cerevisiae deletion strains, locus YJR075W, strain HOC1, hits give low values.
[15] abbreviates: S. cerevisiae deletion strains, locus YLR039C, strain RIC1, hits give low values.
Where [16] appears, read: S. cerevisiae deletion strains, locus YLR058C, strain SHM2 (second series), hits give low values.
[17] abbreviates: S. cerevisiae deletion strains, locus YLR085C, strain ARP6, hits give low values.
[18] abbreviates: S. cerevisiae deletion strains, locus YLR262C, strain YPT6, hits give low values.
[19] abbreviates: S. cerevisiae deletion strains, locus YML094W, strain GIM5, hits give low values.
Where [20] appears, read: S. cerevisiae deletion strains, locus YMR219W, strain ESC1, hits give low values.
Setting [21] is: S. cerevisiae deletion strains, locus YMR263W, strain SAP30, hits give low values.
The mark [22] stands for this setting: S. cerevisiae deletion strains, locus YNL153C, strain GIM3, hits give low values.
[23] abbreviates: S. cerevisiae deletion strains, locus YNL298W, strain CLA4 (second series), hits give low values.
Where [24] appears, read: S. cerevisiae deletion strains, locus YNL322C, strain KRE1, hits give low values.
[25] abbreviates: S. cerevisiae deletion strains, locus YNR030W, strain Alg12, hits give low values.
[26] abbreviates: S. cerevisiae deletion strains, locus YPL241C, strain CIN2, hits give low values.
Setting [27] is: S. cerevisiae deletion strains, locus YPR135W, strain CTF4, hits give low values.
The mark [28] stands for this setting: S. cerevisiae strains, strain wild type, hits give low values.

The structures appear in SMILES notation. Screen size: about 5,500 compounds; about 2,000 (36%) were called active. Roughly 18% stayed inconclusive and do not appear here. The list shows a part of the results. Values without a mark were called inactive. No stated cut-off is given here; in the data, active means normalized growth mostly below about 0.91 (no sharp cut-off); inconclusive means no clear call, values can overlap the other calls; inactive means mostly above about 0.92.

Turning to `O=c1[nH]c2cc(C(F)(F)F)ccc2n1-c1cc(C(F)(F)F)ccc1O`, the normalized growth is 1.02 under setting [1]; 0.998 (S. cerevisiae deletion strains, locus YAL040C, strain CLN3, hits give low values); 1.01 (S. cerevisiae deletion strains, locus YCL061C, strain MRC1 (second series), hits give low values); 1.01 under setting [2]; 1.01 (S. cerevisiae deletion strains, locus YDR363W, strain ESC2, hits give low values); 1.02 (S. cerevisiae deletion strains, locus YER002W, strain NOP16, hits give low values). Moreover, the normalized growth under setting [3] was 1.03; the normalized growth under setting [4] was 1.02; the normalized growth (S. cerevisiae deletion strains, locus YNL175C, strain NOP13, hits give low values) is 0.961; the normalized growth (S. cerevisiae deletion strains, locus YNL197C, strain WHI3, hits give low values) is 0.995; the normalized growth (S. cerevisiae deletion strains, locus YNL224C, strain SQS1, hits give low values) is 0.998; the normalized growth (S. cerevisiae deletion strains, locus YOR083W, strain WHI5 (second series), hits give low values) is 0.903. Under setting [5], the normalized growth is 1.01.

Turning to `Cn1c(=S)[nH]c2cc(C(F)(F)F)ccc21`, the normalized growth runs as follows: under setting [1], 0.977; under setting [6], 0.987; under setting [7], 0.968; under setting [8], 0.979; under setting [2], 0.959; under setting [9], 0.888 (active). Besides, the normalized growth is 0.975 under setting [3]; 0.767 under setting [10]; 1 under setting [11]; 0.98 under setting [12]; 0.978 under setting [13]; 1.02 under setting [14]. Also, the normalized growth runs as follows: under setting [15], 0.538 (active); under setting [16], 0.974; under setting [17], 0.378 (active); under setting [18], 0.733 (active); under setting [19], 0.911; under setting [20], 0.987. In addition, the normalized growth is 0.966 under setting [21]; 0.718 under setting [4]; 0.997 under setting [22]; 0.803 (active) under setting [23]; 0.998 under setting [24]; 0.946 under setting [25]. The normalized growth runs as follows: under setting [5], 0.866; under setting [26], 0.925; under setting [27], 0.617 (active); under setting [28], 0.969.

Take `FC(F)(F)c1ccc2[nH]c(=S)[nH]c2c1`: the normalized growth reads like this: under setting [1], 0.995; under setting [6], 0.996; (S. cerevisiae deletion strains, locus YCL061C, strain MRC1, hits give low values) 0.983; under setting [7], 0.983; under setting [8], 0.99; under setting [2], 0.986. The normalized growth by setting is: under setting [9], 0.998; under setting [3], 0.982; (S. cerevisiae deletion strains, locus YGR229C, strain SMI1, hits give low values) 1; under setting [10], 0.89; under setting [11], 0.999; under setting [12], 0.997. Besides, the normalized growth is 0.986 under setting [13]; 1.01 under setting [14]; 0.952 under setting [15]; 0.994 under setting [16]; 0.955 under setting [17]; 0.963 under setting [18]. Moreover, the normalized growth was 0.905 under setting [19]; 1 under setting [20]; 1.02 under setting [21]; 0.993 (S. cerevisiae deletion strains, locus YNL128W, strain TEP1, hits give low values); 1 under setting [22]; 0.979 under setting [23]. In addition, the normalized growth is, setting by setting: under setting [24], 0.997; under setting [25], 0.977; (S. cerevisiae deletion strains, locus YOL006C, strain TOP1, hits give low values) 0.997; under setting [5], 0.98; under setting [26], 0.966; under setting [27], 0.779.

`Cc1ncc([N+](=O)[O-])n1CC(O)CCl` (stereo unspecified): the normalized growth is 0.977 (S. cerevisiae deletion strains, locus YHR079C, strain IRE1, hits give low values); 0.965 (S. cerevisiae deletion strains, locus YJL095W, strain BCK1, hits give low values); 0.956 (S. cerevisiae deletion strains, locus YJR066W, strain TOR1, hits give low values); 0.978 (S. cerevisiae deletion strains, locus YLR113W, strain HOG1, hits give low values); 0.922 (S. cerevisiae deletion strains, locus YNL183C, strain NPR1, hits give low values); 0.97 (S. cerevisiae deletion strains, locus YOR231W, strain MKK1, hits give low values). Besides, the normalized growth (S. cerevisiae deletion strains, locus YPL256C, strain CLN2, hits give low values) is 0.933.

As to `COc1ccc(-c2nc(-c3ccc(-c4ccccc4)cc3)cs2)cc1`, the normalized growth is, setting by setting: under setting [1], 1.03; under setting [6], 1.01; under setting [7], 1.03; under setting [8], 0.87 (active); under setting [2], 1; under setting [9], 0.979. The normalized growth under setting [3] is 1.02; the normalized growth under setting [10] is 1.08; the normalized growth under setting [11] is 1; the normalized growth under setting [12] is 0.968; the normalized growth under setting [13] was 1.03; the normalized growth under setting [14] is 1.02. Also, the normalized growth is, setting by setting: (S. cerevisiae deletion strains, locus YKL190W, strain CNB1, hits give low values) 0.995; under setting [15], 1.02; under setting [16], 1.02; under setting [17], 1.02; under setting [18], 1.09; under setting [19], 0.999. Further, the normalized growth is, setting by setting: under setting [20], 1.01; under setting [21], 1.01; under setting [22], 1.02; under setting [23], 1.09; under setting [24], 1.01; under setting [25], 1.02. For the same molecule, the normalized growth runs as follows: under setting [5], 1.01; under setting [26], 1; under setting [27], 1.14; under setting [28], 1.

Values taken from PubChem BioAssay AID1159580 (chemical genetic matrix, 2015).
